# Measurements from article PMC7862700, “An all-to-all approach to the identification of sequence-specific readers for epigenetic DNA modifications on cytosine”.
# Key:
# Experiment in all cases: DAPPL (digital affinity profiling via proximity ligation, sequencing); 10 mM Tris-HCl pH 7.5, 50 mM NaCl, 1 mM DTT, 4% glycerol, room temperature, 30 min; GST-TFs on glutathione beads, 16-mer random dsDNA library, 0.1% formaldehyde crosslink after washing; high values mean tight binding
# FEV = target: T1, FEV (Homo sapiens, UniProt Q99581 1-238); settings: protein: recombinant; tags: N-terminal GST; dsDNA, one strand shown
# T1 sequence: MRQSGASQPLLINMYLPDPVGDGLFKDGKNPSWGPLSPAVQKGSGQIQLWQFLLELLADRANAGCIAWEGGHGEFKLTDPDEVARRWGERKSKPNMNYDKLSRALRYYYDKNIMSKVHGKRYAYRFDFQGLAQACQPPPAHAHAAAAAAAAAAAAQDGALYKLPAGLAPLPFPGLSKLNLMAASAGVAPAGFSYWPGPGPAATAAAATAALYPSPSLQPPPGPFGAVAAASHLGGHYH
# Method in brief: (§1)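 Binding signal is given per hexamer as its read frequency for a factor divided by its frequency in the tag-only sample. GST-fused human transcription factors were expressed in yeast, captured on glutathione beads, barcoded with DNA and pooled with that sample, then incubated with 200 nmole of a 16-mer random double-stranded DNA library in Tris/NaCl/DTT/glycerol buffer for 30 min at room temperature. The pools were then washed, crosslinked, proximity-ligated, amplified by PCR and sequenced on an Illumina NextSeq500.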
# ETV5 = ETV5 (Homo sapiens, UniProt P41161 1-510); settings: protein: recombinant; tags: N-terminal GST; dsDNA, one strand shown
# Sequence of ETV5 (P41161 whole entry): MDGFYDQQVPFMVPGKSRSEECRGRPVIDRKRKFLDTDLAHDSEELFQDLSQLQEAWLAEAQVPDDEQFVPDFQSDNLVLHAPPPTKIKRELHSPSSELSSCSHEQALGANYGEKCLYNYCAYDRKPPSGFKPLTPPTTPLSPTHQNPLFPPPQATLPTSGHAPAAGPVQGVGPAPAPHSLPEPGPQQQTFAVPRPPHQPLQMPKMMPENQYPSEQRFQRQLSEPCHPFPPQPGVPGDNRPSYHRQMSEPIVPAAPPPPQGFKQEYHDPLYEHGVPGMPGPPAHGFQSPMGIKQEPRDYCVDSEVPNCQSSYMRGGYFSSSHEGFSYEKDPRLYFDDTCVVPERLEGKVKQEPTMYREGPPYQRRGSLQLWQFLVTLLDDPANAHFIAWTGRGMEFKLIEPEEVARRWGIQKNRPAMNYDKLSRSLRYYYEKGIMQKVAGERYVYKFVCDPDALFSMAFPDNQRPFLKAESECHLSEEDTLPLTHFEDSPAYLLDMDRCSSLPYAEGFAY
# Method in brief: as §1
# HSF1 = HSF1 (Homo sapiens, UniProt Q00613 1-529); settings: protein: recombinant; tags: N-terminal GST; chain copies: 3; dsDNA, one strand shown
# Sequence of HSF1 (Q00613 whole entry): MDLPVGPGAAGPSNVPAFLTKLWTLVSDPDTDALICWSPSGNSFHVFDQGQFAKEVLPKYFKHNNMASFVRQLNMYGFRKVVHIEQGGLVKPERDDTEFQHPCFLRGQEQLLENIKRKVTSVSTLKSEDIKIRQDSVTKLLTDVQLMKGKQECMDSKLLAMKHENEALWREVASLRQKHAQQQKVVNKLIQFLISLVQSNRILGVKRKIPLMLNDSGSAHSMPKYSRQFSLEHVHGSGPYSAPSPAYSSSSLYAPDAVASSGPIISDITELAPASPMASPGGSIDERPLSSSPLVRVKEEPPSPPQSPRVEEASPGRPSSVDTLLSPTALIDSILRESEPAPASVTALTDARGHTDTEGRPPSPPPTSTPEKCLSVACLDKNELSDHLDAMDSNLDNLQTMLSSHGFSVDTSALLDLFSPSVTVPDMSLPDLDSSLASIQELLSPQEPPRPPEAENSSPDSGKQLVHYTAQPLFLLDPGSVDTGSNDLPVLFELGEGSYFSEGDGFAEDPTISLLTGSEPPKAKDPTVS
# Method in brief: as §1
# SPIC = target: T2, SPIC (Homo sapiens, UniProt Q8N5J4 1-248); settings: protein: recombinant; tags: N-terminal GST; dsDNA, one strand shown
# T2 sequence: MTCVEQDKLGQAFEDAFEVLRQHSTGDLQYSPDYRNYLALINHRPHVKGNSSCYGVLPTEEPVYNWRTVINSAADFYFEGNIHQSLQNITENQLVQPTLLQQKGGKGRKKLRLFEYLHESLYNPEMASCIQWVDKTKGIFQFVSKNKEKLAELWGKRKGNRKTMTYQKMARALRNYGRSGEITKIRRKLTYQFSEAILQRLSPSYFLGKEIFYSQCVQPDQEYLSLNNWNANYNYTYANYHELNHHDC
# Method in brief: as §1
# ELF4 = ELF4 (Homo sapiens, UniProt Q99607 1-663); settings: protein: recombinant; tags: N-terminal GST; dsDNA, one strand shown
# Sequence of ELF4 (Q99607 whole entry): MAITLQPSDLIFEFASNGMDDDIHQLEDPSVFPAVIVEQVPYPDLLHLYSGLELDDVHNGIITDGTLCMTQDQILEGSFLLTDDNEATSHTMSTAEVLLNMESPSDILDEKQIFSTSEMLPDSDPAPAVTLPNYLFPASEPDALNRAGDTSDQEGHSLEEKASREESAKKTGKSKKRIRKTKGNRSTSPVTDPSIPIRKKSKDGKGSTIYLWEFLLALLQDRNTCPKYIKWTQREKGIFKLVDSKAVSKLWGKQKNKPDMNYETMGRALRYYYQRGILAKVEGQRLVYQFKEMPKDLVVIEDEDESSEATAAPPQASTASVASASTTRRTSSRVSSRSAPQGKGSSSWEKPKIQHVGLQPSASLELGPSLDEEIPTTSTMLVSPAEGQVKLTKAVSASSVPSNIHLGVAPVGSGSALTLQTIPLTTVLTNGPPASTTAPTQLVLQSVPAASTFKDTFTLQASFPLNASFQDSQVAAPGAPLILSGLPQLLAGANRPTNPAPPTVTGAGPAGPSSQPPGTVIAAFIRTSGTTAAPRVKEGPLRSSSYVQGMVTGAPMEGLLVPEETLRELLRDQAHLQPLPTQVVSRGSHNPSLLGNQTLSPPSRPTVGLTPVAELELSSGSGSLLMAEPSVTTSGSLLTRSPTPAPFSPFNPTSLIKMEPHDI
# Method in brief: as §1
# ELK4 = target: T3, ELK4 (Homo sapiens, UniProt P28324-2 1-405); settings: protein: recombinant; tags: N-terminal GST; dsDNA, one strand shown
# T3 sequence: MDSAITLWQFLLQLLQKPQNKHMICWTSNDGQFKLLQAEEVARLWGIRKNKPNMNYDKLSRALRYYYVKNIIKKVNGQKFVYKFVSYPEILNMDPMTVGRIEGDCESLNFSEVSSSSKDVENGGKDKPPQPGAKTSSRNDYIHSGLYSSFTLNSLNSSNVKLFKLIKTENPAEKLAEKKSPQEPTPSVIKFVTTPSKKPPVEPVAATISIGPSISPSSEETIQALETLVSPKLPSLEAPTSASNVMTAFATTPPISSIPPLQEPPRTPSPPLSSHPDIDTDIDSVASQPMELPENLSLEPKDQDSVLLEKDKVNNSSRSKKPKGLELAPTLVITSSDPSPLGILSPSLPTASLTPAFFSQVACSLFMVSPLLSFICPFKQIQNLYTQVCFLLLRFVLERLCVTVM
# Method in brief: as §1
# ETV2 = target: T4, ETV2 (Homo sapiens, UniProt O00321 1-342); settings: protein: recombinant; tags: N-terminal GST; dsDNA, one strand shown
# T4 sequence: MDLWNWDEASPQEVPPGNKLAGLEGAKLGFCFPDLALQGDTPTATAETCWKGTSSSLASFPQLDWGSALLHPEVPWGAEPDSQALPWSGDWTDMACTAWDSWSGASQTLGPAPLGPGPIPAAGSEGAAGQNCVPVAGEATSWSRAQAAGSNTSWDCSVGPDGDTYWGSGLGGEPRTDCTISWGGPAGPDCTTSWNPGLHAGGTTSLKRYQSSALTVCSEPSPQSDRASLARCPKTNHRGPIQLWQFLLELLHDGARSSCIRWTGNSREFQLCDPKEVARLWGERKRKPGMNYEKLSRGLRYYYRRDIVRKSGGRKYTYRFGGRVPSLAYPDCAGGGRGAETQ
# Method in brief: as §1
# ELF3 = target: T5, ELF3 (Homo sapiens, UniProt P78545 1-371); settings: protein: recombinant; tags: N-terminal GST; dsDNA, one strand shown
# T5 sequence: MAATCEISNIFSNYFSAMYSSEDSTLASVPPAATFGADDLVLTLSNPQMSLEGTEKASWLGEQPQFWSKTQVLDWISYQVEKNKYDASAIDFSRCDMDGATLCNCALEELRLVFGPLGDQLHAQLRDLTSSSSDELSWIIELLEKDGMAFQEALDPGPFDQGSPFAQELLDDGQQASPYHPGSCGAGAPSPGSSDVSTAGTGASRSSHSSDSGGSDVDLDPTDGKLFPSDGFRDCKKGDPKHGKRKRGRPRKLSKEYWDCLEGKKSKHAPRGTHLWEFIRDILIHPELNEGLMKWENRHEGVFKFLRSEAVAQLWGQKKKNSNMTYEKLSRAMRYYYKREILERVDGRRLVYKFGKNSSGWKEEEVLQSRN
# Method in brief: as §1
# CRX = CRX (Homo sapiens, UniProt O43186 1-299); settings: protein: recombinant; tags: N-terminal GST; dsDNA, one strand shown
# Sequence of CRX (O43186 whole entry): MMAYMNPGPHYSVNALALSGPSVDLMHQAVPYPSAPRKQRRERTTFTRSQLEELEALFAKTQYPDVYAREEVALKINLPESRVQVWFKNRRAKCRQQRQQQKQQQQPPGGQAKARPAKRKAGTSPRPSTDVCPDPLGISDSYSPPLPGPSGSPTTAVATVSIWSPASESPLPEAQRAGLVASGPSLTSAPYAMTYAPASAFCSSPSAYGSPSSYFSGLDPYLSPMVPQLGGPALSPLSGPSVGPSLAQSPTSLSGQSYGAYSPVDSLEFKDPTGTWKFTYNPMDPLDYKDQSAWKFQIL
# Method in brief: as §1
# ETV1 = ETV1 (Homo sapiens, UniProt P50549 1-477); settings: protein: recombinant; tags: N-terminal GST; dsDNA, one strand shown
# Sequence of ETV1 (P50549 whole entry): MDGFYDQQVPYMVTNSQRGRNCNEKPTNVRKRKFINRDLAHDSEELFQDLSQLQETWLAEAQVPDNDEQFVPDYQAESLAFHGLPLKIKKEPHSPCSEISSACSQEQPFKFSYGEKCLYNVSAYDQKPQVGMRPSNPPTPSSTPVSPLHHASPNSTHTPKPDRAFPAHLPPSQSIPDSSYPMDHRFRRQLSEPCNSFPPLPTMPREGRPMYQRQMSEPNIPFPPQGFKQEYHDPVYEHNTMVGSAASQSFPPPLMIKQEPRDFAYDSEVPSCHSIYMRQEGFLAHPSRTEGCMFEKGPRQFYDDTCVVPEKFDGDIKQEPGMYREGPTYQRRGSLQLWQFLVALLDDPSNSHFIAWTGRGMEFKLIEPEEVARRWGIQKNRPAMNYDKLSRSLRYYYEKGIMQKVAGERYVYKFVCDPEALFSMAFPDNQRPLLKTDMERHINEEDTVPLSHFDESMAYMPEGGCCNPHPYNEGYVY
# Method in brief: as §1
# ERF = target: T6, ERF (Homo sapiens, UniProt P50548 1-548); settings: protein: recombinant; tags: N-terminal GST; dsDNA, one strand shown
# T6 sequence: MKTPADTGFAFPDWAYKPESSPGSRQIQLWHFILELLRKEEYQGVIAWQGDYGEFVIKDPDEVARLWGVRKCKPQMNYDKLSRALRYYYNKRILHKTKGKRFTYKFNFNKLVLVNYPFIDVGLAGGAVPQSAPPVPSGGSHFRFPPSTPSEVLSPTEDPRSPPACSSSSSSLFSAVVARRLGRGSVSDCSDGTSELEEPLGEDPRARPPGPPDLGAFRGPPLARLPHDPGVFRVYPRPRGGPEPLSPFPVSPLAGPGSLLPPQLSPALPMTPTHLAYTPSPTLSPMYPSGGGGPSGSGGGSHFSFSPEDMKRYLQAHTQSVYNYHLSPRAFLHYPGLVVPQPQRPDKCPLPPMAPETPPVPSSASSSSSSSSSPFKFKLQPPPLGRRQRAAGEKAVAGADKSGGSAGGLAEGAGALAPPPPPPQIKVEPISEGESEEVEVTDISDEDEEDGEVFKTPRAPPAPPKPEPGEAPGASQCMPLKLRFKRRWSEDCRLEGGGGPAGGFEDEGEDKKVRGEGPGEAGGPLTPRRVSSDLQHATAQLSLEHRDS
# Method in brief: as §1
# ETV3L = target: T7, ETV3L (Homo sapiens, UniProt Q6ZN32 1-361); settings: protein: recombinant; tags: N-terminal GST; dsDNA, one strand shown
# T7 sequence: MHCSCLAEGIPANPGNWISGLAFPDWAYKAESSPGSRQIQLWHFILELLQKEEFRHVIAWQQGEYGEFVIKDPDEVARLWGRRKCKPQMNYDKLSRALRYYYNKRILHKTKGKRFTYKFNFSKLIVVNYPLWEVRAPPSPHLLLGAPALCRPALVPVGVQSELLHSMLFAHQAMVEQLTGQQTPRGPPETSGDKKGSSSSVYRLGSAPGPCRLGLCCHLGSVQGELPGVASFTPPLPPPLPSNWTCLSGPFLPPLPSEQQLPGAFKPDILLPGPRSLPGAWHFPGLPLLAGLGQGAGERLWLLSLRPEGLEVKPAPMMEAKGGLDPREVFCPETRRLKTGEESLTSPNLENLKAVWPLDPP
# Method in brief: as §1
# ETS2 = target: T8, ETS2 (Homo sapiens, UniProt P15036 1-469); settings: protein: recombinant; tags: N-terminal GST; dsDNA, one strand shown
# T8 sequence: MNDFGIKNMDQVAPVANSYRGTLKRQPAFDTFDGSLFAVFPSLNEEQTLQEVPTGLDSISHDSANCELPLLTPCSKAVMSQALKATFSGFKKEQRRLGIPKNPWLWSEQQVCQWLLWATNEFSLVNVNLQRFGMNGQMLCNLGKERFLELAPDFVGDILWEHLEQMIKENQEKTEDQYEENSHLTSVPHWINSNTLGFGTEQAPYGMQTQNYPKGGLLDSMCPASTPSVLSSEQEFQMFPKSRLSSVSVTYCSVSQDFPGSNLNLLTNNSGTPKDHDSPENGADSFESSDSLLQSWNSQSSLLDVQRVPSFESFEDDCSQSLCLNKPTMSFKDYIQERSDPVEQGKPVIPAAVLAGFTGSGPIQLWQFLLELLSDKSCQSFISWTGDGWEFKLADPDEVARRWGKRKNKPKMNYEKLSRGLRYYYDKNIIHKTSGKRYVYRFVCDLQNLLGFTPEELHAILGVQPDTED
# Method in brief: as §1
# SPDEF = target: T9, SPDEF (Homo sapiens, UniProt O95238 1-335); settings: protein: recombinant; tags: N-terminal GST; dsDNA, one strand shown
# T9 sequence: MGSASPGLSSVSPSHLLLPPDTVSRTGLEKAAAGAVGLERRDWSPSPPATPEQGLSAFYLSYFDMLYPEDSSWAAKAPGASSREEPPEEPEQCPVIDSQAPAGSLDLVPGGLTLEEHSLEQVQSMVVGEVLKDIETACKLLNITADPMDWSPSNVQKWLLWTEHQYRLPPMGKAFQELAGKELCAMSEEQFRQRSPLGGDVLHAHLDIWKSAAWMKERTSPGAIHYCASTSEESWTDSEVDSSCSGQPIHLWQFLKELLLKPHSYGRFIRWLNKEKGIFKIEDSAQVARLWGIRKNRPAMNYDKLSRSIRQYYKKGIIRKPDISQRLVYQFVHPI
# Method in brief: as §1
# ETV7 = target: T10, ETV7 (Homo sapiens, UniProt Q9Y603 1-341); settings: protein: recombinant; tags: N-terminal GST; dsDNA, one strand shown
# T10 sequence: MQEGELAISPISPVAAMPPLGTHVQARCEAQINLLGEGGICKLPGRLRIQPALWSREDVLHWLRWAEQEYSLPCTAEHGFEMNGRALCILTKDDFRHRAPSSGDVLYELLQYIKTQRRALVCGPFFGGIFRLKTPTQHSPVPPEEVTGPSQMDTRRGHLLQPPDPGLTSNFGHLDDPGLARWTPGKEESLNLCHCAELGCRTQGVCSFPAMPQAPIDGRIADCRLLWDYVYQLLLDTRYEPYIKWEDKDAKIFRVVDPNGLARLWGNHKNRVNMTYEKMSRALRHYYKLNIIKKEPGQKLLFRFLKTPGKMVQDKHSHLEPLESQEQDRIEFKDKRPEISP
# Method in brief: as §1
# ELF5 = target: T11, ELF5 (Homo sapiens, UniProt Q9UKW6-2 1-255); settings: protein: recombinant; tags: N-terminal GST; dsDNA, one strand shown
# T11 sequence: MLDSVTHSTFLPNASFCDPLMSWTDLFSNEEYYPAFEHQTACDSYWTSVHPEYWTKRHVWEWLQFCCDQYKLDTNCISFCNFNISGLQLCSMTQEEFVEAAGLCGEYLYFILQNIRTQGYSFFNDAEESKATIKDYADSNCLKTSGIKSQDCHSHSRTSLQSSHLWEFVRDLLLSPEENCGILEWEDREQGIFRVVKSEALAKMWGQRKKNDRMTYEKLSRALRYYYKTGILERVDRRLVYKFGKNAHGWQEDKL
# Method in brief: as §1
# ETV3 = target: T12, ETV3 (Homo sapiens, UniProt P41162-2 1-143); settings: protein: recombinant; tags: N-terminal GST; dsDNA, one strand shown
# T12 sequence: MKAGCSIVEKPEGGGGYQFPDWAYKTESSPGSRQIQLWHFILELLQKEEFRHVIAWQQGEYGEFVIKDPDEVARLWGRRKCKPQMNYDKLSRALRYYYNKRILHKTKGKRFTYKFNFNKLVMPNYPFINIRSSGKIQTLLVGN
# Method in brief: as §1
# ETV6 = ETV6 (Homo sapiens, UniProt P41212 1-452); settings: protein: recombinant; tags: N-terminal GST; dsDNA, one strand shown
# Sequence of ETV6 (P41212 whole entry): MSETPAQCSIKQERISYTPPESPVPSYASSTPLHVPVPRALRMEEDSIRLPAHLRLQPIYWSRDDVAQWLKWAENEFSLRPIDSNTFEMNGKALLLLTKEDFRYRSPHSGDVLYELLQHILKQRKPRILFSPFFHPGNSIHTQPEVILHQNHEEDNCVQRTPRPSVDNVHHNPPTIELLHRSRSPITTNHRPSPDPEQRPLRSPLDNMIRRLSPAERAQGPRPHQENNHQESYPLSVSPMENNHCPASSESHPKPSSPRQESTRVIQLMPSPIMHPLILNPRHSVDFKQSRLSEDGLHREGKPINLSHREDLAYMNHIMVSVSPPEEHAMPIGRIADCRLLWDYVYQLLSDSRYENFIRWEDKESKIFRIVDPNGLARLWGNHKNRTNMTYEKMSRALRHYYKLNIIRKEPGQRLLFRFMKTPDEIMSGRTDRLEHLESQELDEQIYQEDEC
# Method in brief: as §1
sequence,measurement,setting,value
TACCGA,binding signal,FEV,"1.11 fold enrichment (6-mer frequency, TF over GST control)"
same,binding signal,ETV5,"1.14 fold enrichment (6-mer frequency, TF over GST control)"
same,binding signal,HSF1,"1.21 fold enrichment (6-mer frequency, TF over GST control)"
same,binding signal,SPIC,"1.2 fold enrichment (6-mer frequency, TF over GST control)"
same,binding signal,ELF4,"1.18 fold enrichment (6-mer frequency, TF over GST control)"
same,binding signal,ELK4,"1.12 fold enrichment (6-mer frequency, TF over GST control)"
same,binding signal,ETV2,"1.04 fold enrichment (6-mer frequency, TF over GST control)"
same,binding signal,ELF3,"1.3 fold enrichment (6-mer frequency, TF over GST control)"
same,binding signal,CRX,"1.33 fold enrichment (6-mer frequency, TF over GST control)"
same,binding signal,ETV1,"1.24 fold enrichment (6-mer frequency, TF over GST control)"
same,binding signal,ERF,"1.05 fold enrichment (6-mer frequency, TF over GST control)"
same,binding signal,ETV3L,"1.13 fold enrichment (6-mer frequency, TF over GST control)"
same,binding signal,ETS2,"1.12 fold enrichment (6-mer frequency, TF over GST control)"
same,binding signal,SPDEF,"1.12 fold enrichment (6-mer frequency, TF over GST control)"
same,binding signal,ETV7,"1.01 fold enrichment (6-mer frequency, TF over GST control)"
same,binding signal,ELF5,"1.08 fold enrichment (6-mer frequency, TF over GST control)"
same,binding signal,ETV3,"1.09 fold enrichment (6-mer frequency, TF over GST control)"
same,binding signal,ETV6,"1.09 fold enrichment (6-mer frequency, TF over GST control)"
